KB-V1 MDR tox = qHTS assay for MDR1-selective chemotherapeutics: Primary screen using the drug-selected MDR subline cells KB-V1. Potency, µM (titrated, usually from 46.1 µM), usual class: cytotoxic. KB-V1 MDR cells viability, CellTiter-Glo, 72 h. hit rate 3.4% among 400,000; also: % is scaled to controls: 0 for no effect and ±100 for the full control effect; nearly all actives have a fitted effect of over 60% in size
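KB-V1 cells (P-gp-expressing MDR subline of KB-3-1) in phenol-red-free DMEM with 10% FBS were exposed to library compounds over a concentration series for 72 h at 37 degrees C. Viability read by CellTiter-Glo luminescence; concentration-effect curves fitted after normalization.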
MCF10A rereplic = A quantitative high throughput screen for small molecules that induce DNA re-replication in MCF 10a normal breast cells | MCF 10A DNA re-replication, Hoechst nuclear intensity, 48 h | hit rate 2.9% among 350,000 | AID 624296, 2012 | Potency, µM (doses to about 46.1 µM), for the others: at the top dose activity, positive = re-replication, hits mostly activators; also: % of control where 0% means no effect; nearly all actives have a fitted effect of over 50% in size
KB-3-1 cytotox = qHTS assay for MDR1-selective chemotherapeutics: Primary screen using the parental adenocarcinoma cell KB-3-1 | KB-3-1 viability, CellTiter-Glo ATP luminescence, 72 h | Potency, µM (highest dose often 46.1 µM), hits mostly cytotoxic | hit rate 1.4% among 400,000 | AID 1347075, 2019; also: % is scaled to controls: 0 for no effect and ±100 for the full control effect; nearly all actives have a fitted effect of over 60% in size
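Multi-concentration cytotoxicity screen in KB-3-1 cells grown in DMEM lacking phenol red with 10% FBS. After 72 h at 37 °C with compound, ATP-dependent luminescence was recorded.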
HT1080-NT tox = qHTS for induction of synthetic lethality in tumor cells producing 2HG: qHTS for the HT-1080-NT fibrosarcoma cell line; HT-1080-NT fibrosarcoma viability, CellTiter-Glo ATP luminescence, 48 h; AID 686970, 2013; Potency, µM (doses to about 46.1 µM), inactives show at the top dose activity, negative = less viability, usual class: cytotoxic; hit rate 1.6% among 360,000;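 also: NT is the 2HG producing partner of a matched IDH1 knockdown line; 0% = DMSO-treated cells and -100% = media-only wells without cells; nearly all actives have a fitted effect of over 55% in size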
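HT-1080-NT fibrosarcoma cells (2HG-overproducing), 750 cells/well in RPMI with 5% FBS, dosed after 2 h and incubated 48 h at 37C. CellTiter-Glo luminescence normalized to DMSO and no-cell wells; concentration-response curves fitted and classed.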
SW480 rereplic = A quantitative high throughput screen for small molecules that induce DNA re-replication in SW480 colon adenocarcinoma cells | SW480 DNA re-replication, Hoechst DNA content imaging, 48 h | Potency, µM (highest dose often 46.1 µM), without a hit: at the top dose re-replication activation, most hits filed as activators | hit rate 1.8% among 340,000 | AID 624297, 2012; also: % of control where 0% means no effect; nearly all actives have a fitted effect of over 55% in size
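SW480 cells exposed to compounds for 48 hr at 37 C, 5% CO2, then Hoechst-stained 40 min. Nuclear DNA content imaged by fluorescence scanning (405 nm excitation, 500-530 nm emission); re-replication scored as increased high-intensity nuclei.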
HT1080 IDH1KD tx = qHTS for induction of synthetic lethality in tumor cells producing 2HG: qHTS for the HT-1080-IDH1KD cell line; HT-1080 IDH1 knockdown viability, ATP luminescence, 48 h; Potency, µM (doses to about 46.1 µM), for inactives: at the top dose activity, negative = toxicity, usual class: cytotoxic; hit rate 2% among 360,000;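 also: 0% = DMSO wells and -100% = cell-free medium wells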
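Cytotoxicity counter-line: IDH1KD HT-1080, 48 h, CellTiter-Glo. Curves classed by r2, magnitude and activity.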
Active calls of the source: *; i = inactive; ? = inconclusive; nt = no result given; ! = not confirmed by another sample; [ ] = remark or other dose. Most compounds without a hit are left out; they make up all but 7.9% or so of the library. Calls follow the shape of the dose curve; as a rule, active = well fitted curve in the direction sought with a large enough effect; inconclusive = small, poorly fitted or top-dose-only effect, or another doubt; inactive = no such curve, though single readings can be large; an effect the other way counts as inactive or inconclusive. Potency is read from the fitted curve at half-maximal effect.

SMILES	KB-V1 MDR tox	MCF10A rereplic	KB-3-1 cytotox	HT1080-NT tox	SW480 rereplic	HT1080 IDH1KD tx
CC(=O)C1=C(O)C(=O)N(CCc2c[nH]c3ccccc23)C1c1ccccc1 (centres undefined)	i	6%	i	-1%	-139%	3%
CCOc1ccc(CSC(=N)N)cc1Cl	i	18µM*	i	-6%	?	-11%
CCN1CCN(Cc2ccc(NC(=O)c3cc(NC(=O)c4cncc(-c5cccs5)c4)cc(OC)c3)cc2C(F)(F)F)CC1	18µM*!	23µM*	?	?	?	18µM*
OC(c1ccccc1)(c1ccccc1)C1CCN(CCCOc2ccc3c(c2)CCCC3)CC1	21µM*	nt	?	15µM*	nt	13µM*
Cc1nnc(SCc2cc(=O)[nH]c(/N=C(\N)Nc3ccccc3)n2)s1	?	18µM*	?	?	?	18µM*
CCCCNc1ncnc2c1cnn2-c1ccccc1	?	?	6.5µM*	?	6.5µM*	15µM*
CCOC(=O)N1CCN(C(=O)CSc2ccc(-c3ccc(OC)c(OC)c3)nn2)CC1	i	1%	?	3%	1%	3%
COC(=O)Cn1c(C)c(/C=C/c2cc[n+](C)cc2)c2ccccc21	i	-1%	?	4%	-2%	1%
NS(=O)(=O)c1ccc(S(=O)(=O)N2CCN(c3nc(-c4ccccc4)nc4ccccc34)CC2)cc1	nt	nt	nt	-16%	nt	-23%
CCOC(=O)CCS(=O)(=O)c1nc(-c2ccccc2)cc(C(F)(F)F)n1	i	?	?	?	27%	5.2µM*
CC1CCN(CCCNC(=O)C2CCC(CNS(=O)(=O)c3ccccc3)CC2)CC1 (centres undefined)	i	-3%	i	20%	6%	14%
COC(=O)C1=CO[C@@H](O[C@@H]2O[C@H](CO)[C@@H](O)[C@H](O)[C@H]2O)C2C1C=C[C@@]2(O)CO (some centres undefined)	i	?	i	-3%	5%	-9%
Clc1cccc(Nc2ncnc3ccc(Br)cc23)c1	?	8%	i	7.9µM*	3%	?
COc1ccc(C)cc1S(=O)(=O)N1CCCC(C(=O)NCc2ccccn2)C1 (centres undefined)	?	5%	i	2%	2%	-8%
c1ccc(COc2ncnc3c2ncn3CCCNC2CCN(Cc3ccccc3)CC2)cc1	i	nt	?	23µM*	nt	18µM*
Cc1ccc(S(=O)(=O)c2ccc([N+](=O)[O-])o2)cc1	13µM*	?	?	7.3µM*	?	2.6µM*
Cc1cc(C(=O)Nc2c(C)nn(Cc3ccc(F)cc3)c2C)on1	i	7%	i	4%	-11%	2%
CC(C)(C)NC(=O)C(OC(=O)Cn1nnc(-c2ccc(F)cc2)n1)c1ccncc1 (centres undefined)	i	21µM*	i	-1%	12%	9%
O=C(N/N=C/c1ccccc1)c1ccco1	?	0%	i	-6%	1%	-12%
COc1ccc(-c2c(C#Cc3ccsc3)c3cc(-c4ccc5cc[nH]c5c4)ccc3n2C)cc1	?	2.3µM*	i	1%	?	-2%
O=C(COC(=O)c1ccc(NS(=O)(=O)c2cccs2)cc1)NCc1ccco1	?	9.2µM*	18µM*	9.2µM*	?	8.2µM*
Cc1[nH]c2ccccc2c1/C=C/c1ccnc2ccccc12	7.3µM*	nt	8.2µM*	nt	nt	nt
O=C(NCC1CCCN1S(=O)(=O)c1cccs1)c1ccccc1F (centres undefined)	i	16%	i	16%	-1%	8%
Oc1ccc(/C=C/c2ccc3ccccc3n2)cc1	i	?	?	-21%	18µM*	-21%
C/C(=N\NC(=O)c1ccc(N)cc1)C1CC1	?	7%	i	19%	-3%	13%
SMILES	KB-V1 MDR tox	MCF10A rereplic	KB-3-1 cytotox	HT1080-NT tox	SW480 rereplic	HT1080 IDH1KD tx
COc1cccc(/C=N/NC(N)=S)c1OCc1ccccc1Cl	i	?	i	0%	7%	?
CCc1ccccc1NC(=O)Nc1ccc2snnc2c1	i	nt	i	nt	nt	nt
C=CCNC(=O)C1CC(=O)N(c2ccc(OCC(=O)Nc3c(C)cccc3C)cc2)C1 (centres undefined)	i	-1%	i	17%	-3%	16%
CCCC(=O)Nc1cccc(NC(=O)c2ccc(C)c([N+](=O)[O-])c2)c1	i	-4%	i	-2%	2%	12%
O=C(CSCc1nc2ccccc2[nH]1)Nc1ccc2ccccc2c1	i	14%	i	-2%	-3%	-29%
Cc1nn(-c2cc(N3CCCCCC3)ccc2[N+](=O)[O-])c(=O)c2ccccc12	3.7µM*	12%	i	0%	11%	11%
COc1cc2c(cc1NC(=O)CCCN1C(=O)CCC1=O)oc1ccccc12	i	0%	i	0%	8%	0%
S=c1[nH]nc(Cc2ccccc2)n1Cc1ccco1	?	-5%	i	35µM*	-6%	?
Cc1ccc(-c2[nH]nc(N)c2N=Nc2ccccc2C)cc1	?	?	?	?	?	18µM*
CCN(CC)c1ccc(/C=N/NC(=O)Cc2cccs2)cc1	i	-7%	i	-13%	-2%	-12%
O=C1OCC/C1=C\c1ccc2c(c1)OCO2	i	8%	i	-1%	10%	5%
O=C(OCc1cc2ccccc2[nH]c1=O)C1CCCO1 (centres undefined)	i	-8%	i	2%	-1%	5%
CCN1CCN(C2=C(NS(=O)(=O)c3ccccc3)C(=O)c3ccccc3C2=O)CC1	?	?	?	5%	18µM*	-3%
Cc1cc(Cl)ccc1NC(=O)c1ccc2c(c1)OCO2	i	25%	i	-13%	-137%[9.22 µM]	-2%
O=C(NCC(F)(F)F)c1cc2c(c(-c3cccc(-c4ccccc4F)c3)n1)[C@@H](CCO)N(C(=O)CC1CC1)C2	?	nt	?	?	nt	21µM*
CCNC(=O)C1(C)CCN(Cc2cccc(C(F)(F)F)c2)C1 (centres undefined)	i	nt	i	16%	nt	8%
